According to the supplement of paper PMC11383364:
± gives the standard deviation of the averaged measurements.

Each compound was assayed on SUM149 (assay: percent difference in area under dose-response curve of relative cell number, RPMI vs HPLM; higher = drug relatively more effective in HPLM than RPMI (negative = less effective in HPLM)). Conditions: treatment time: 72 h; dose range: 10-point, 1 nM to 20 µM; media compared: RPMI vs HPLM.
Procedure: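 SUM149 triple-negative breast cancer cells, 500 cells/well in 384-well plates, were grown in RPMI or human plasma-like medium (HPLM) with 5% dialyzed FBS. They were pin-transferred with an anticancer plus metabolic-inhibitor library in 10-point dose series (20 µM to 1 nM). After 72 h, cells were fixed, stained with bisbenzimide and counted by Acumen plate cytometry. The AUC of relative survival vs dose was computed per medium, and the percent difference in AUC between RPMI and HPLM is reported.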

Point of comparison: `COc1cccc2c1C(=O)c1c(O)c3c(c(O)c1C2=O)C[C@@](O)(C(C)=O)C[C@@H]3O[C@H]1C[C@H](N)[C@H](O)[C@H](C)O1` [Daunorubicin_HCl], “percent difference in area under dose-response curve” value -26.8%. Against it:
- C=CC(=O)Nc1cccc(Nc2nc(Nc3ccc(NC4CN(CCF)C4)cc3OC)ncc2C(F)(F)F)c1 — higher, 10.4%
- CCC1=C[C@@H]2CN(C1)Cc1c([nH]c3ccccc13)[C@@](C(=O)OC)(c1cc3c(cc1OC)N(C)[C@H]1[C@@](O)(C(=O)OC)[C@H](OC(C)=O)[C@]4(CC)C=CCN5CC[C@]31[C@@H]54)C2 [Vinorelbine_Tartrate] — lower, -41%
- COc1ccc(-c2ccc3c(N4CCOCC4)nc(N4C[C@@H](C)O[C@@H](C)C4)nc3n2)cc1CO — higher, -2.21%
- O=C(Nc1cccc(C(F)(F)F)c1)Nc1cc(S(=O)(=O)NC2CC2)ccc1-c1ccsc1 — higher, -8.01%
- CCc1c2c(nc3ccc(OC(=O)N4CCC(N5CCCCC5)CC4)cc13)-c1cc3c(c(=O)n1C2)COC(=O)[C@]3(O)CC [Irinotecan] — higher, -12.2%
- CC(=O)O[C@H]1C(=O)[C@@]2(C)[C@H]([C@H](OC(=O)c3ccccc3)[C@]3(O)C[C@H](OC(=O)[C@H](O)[C@@H](NC(=O)c4ccccc4)c4ccccc4)C(C)=C1C3(C)C)[C@]1(OC(C)=O)CO[C@@H]1C[C@@H]2O [Paclitaxel] — lower, -45.1%
- O=C(NC1CCNCC1)c1n[nH]cc1NC(=O)c1c(Cl)cccc1Cl — higher, -11.2%
- CN(C)/N=N/c1[nH]cnc1C(N)=O [Dacarbazine] — higher, -9.4%
- COc1cc(F)c(F)c(Nc2ccc(I)cc2F)c1NS(=O)(=O)C1(C[C@H](O)CO)CC1 [Refametinib] — higher, -9.94%
- CN1CCN(CCOc2cc(OC3CCOCC3)c3c(Nc4c(Cl)ccc5c4OCO5)ncnc3c2)CC1 [Saracatinib] — higher, 14.3%
- O=C(c1cc(Cc2n[nH]c(=O)c3ccccc23)ccc1F)N1CCN(C(=O)C2CC2)CC1 [Olaparib] — within error, -24.4 ± 6.6%
- CN(Cc1cnc2nc(N)nc(N)c2n1)c1ccc(C(=O)N[C@@H](CCC(=O)O)C(=O)O)cc1 [Abitrexate] — higher, -8.44%
- O=c1[nH]cc(F)c(=O)[nH]1 [Adrucil] — higher, 1.58%
- CC(C)=CCC1=C(O)C(=O)c2ccccc2C1=O [Lapachol] — higher, 10.9%
- O=c1cc(-c2cccc3c2Sc2ccccc2S3)oc(N2CCOCC2)c1 — higher, 4.24%
- CS(=O)(=O)CCNCc1ccc(-c2ccc3ncnc(Nc4ccc(OCc5cccc(F)c5)c(Cl)c4)c3c2)o1 [Lapatinib_Ditosylate] — higher, -5.86%
- CC(C)NCCCn1c(Sc2cc3c(cc2I)OCO3)nc2c(N)ncnc21 — lower, -28.4%
- CCC[C@H](NC(=O)/C(C#N)=C/c1cccc(Br)n1)c1ccccc1 — higher, 5.71%
- COc1cc(Nc2ncc3c(n2)-c2ccc(Cl)cc2C(c2c(F)cccc2OC)=NC3)ccc1C(=O)O — higher, -13.5%
- O=C1c2c(O)ccc(O)c2C(=O)c2c(NCCNCCO)ccc(NCCNCCO)c21 [Mitoxantrone_HCl] — lower, -32.7%
- Cc1ccccc1C(C(=O)NC1CCCC1)N(C(=O)Cn1cnc2ccccc21)c1cccc(F)c1 (stereo not given) — higher, -1.67%
- Cc1ccc(NC(=O)c2ccc(CN3CCN(C)CC3)cc2)cc1Nc1nccc(-c2cccnc2)n1 [Imatinib_Mesylate] — higher, -3.71%
- COc1cc2nccc(Oc3ccc(NC(=O)NC4CC4)c(Cl)c3)c2cc1C(N)=O — higher, 5.17%
- Cc1cnc(Nc2ccc(OCCN3CCCC3)cc2)nc1Nc1cccc(S(=O)(=O)NC(C)(C)C)c1 [Fedratinib] — higher, -9.15%
- Cc1cccc(Nc2nc(-c3ccncc3)cs2)c1 — higher, -3.22%
- CCOc1cc2ncc(C#N)c(Nc3ccc(F)c(Cl)c3)c2cc1NC(=O)/C=C/CN(C)C [Pelitinib] — higher, 4.27%
- C[C@H]1O[C@@H](O[C@H]2[C@@H](O)C[C@H](O[C@H]3[C@@H](O)C[C@H](O[C@H]4CC[C@@]5(C)[C@H](CC[C@@H]6[C@@H]5CC[C@]5(C)[C@@H](C7=CC(=O)OC7)CC[C@]65O)C4)O[C@@H]3C)O[C@@H]2C)C[C@H](O)[C@@H]1O [Digitoxin] — higher, -8.01%
- Fc1cc(-c2cccc3ncc(-c4cnn(C5CCNCC5)c4)nc23)cc(F)c1CN1CCOCC1 — higher, 2.04%
- COc1ccc(COc2cc3oc(=O)c4cc(C(C)O)ccc4c3cc2OC)cc1 (stereo not given) [Palomid_529] — higher, -0.0774%
- CC(=O)OC[C@H]1O[C@@H]([S-])[C@H](OC(C)=O)[C@@H](OC(C)=O)[C@@H]1OC(C)=O.CCP(CC)CC.[Au+] [Auranofin] — higher, -10.3%
- Cc1ccc([N+](=O)[O-])cc1S(=O)(=O)N(C)/N=C/c1cnc2ccc(Br)cn12 — higher, -9.04%
- CCOC(=O)c1[nH]c2cc(Cl)ccc2c1C(C(=O)NC(C)(C)C)N(C=O)Cc1ccc(Cl)cc1 (stereo not given) — higher, 0.502%
- CS(=O)(=O)N1CCN(Cc2cc3nc(-c4cccc5[nH]ncc45)nc(N4CCOCC4)c3s2)CC1 — higher, -4.07%
- Cc1c(-c2ccc(-c3ccccc3F)cc2)nc2ccc(F)cc2c1C(=O)O [Brequinar] — higher, -6.11%
- CCC(C)(C)C(=O)O[C@H]1C[C@@H](C)C=C2C=C[C@H](C)[C@H](CC[C@@H]3C[C@@H](O)CC(=O)O3)[C@H]21 [Simvastatin] — higher, -12.1%
- COC1=CC(c2cc3ccccc3[nH]2)=N/C1=C\c1[nH]c(C)cc1C [Obatoclax_mesylate] — higher, -8.47%
- C/C=C/C/C=C/CCC(=O)[C@H]1O[C@H]1C(N)=O [Cerulenin] — higher, -9.61%
- CC(=O)Nc1nc(C)c(-c2ccc(Cl)c(S(=O)(=O)NCCO)c2)s1 — higher, -8.79%
- CN(CC(=O)N(Cc1ccc(C2CCCCC2)cc1)c1ccc(C(=O)O)cc1)S(=O)(=O)c1c(F)c(F)c(F)c(F)c1F — higher, 3.06%
